Screening results (PubChem BioAssay)
TGFb SMAD3 inh: qHTS for Inhibitors of TGF-b; Potency, µM (highest dose often 46.1 µM), without a hit: at the highest dose activity, negative = inhibition, hits mostly inhibitors; AID 588855, 2011; hit rate 1.2% among 410,000; HepG2 CAGA-GFP TGF-b/SMAD3 reporter, GFP fluorescence, 18 h; TGF-beta stimulated, 500 pg/mL final; note: % is set by controls: 0 for no effect and ±100 for the full control effect; nearly all actives have a fitted effect of over 65% in size
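Smad-responsive CAGA-GFP expression was quantified in HEPG2 cells exposed to compounds and 500 pg/mL final TGF-beta for 18 h at 37 degrees C; unstimulated wells defined full inhibition.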
RORgamma inh: qHTS for inhibitors of ROR gamma transcriptional activity. AID 2551, 2010. Nuclear receptor ROR-gamma (Mus musculus), P51450. Drosophila S2 Gal4-RORgamma UAS-luciferase reporter, 20 h. hit rate 5.4% among 310,000. Potency, µM (top dose mostly 53.6 µM), for the others: at the highest dose activity change, negative = inhibition, hits mostly inhibitors; note: % is set by controls: 0 for no effect and ±100 for the full control effect; nearly all actives have a fitted effect of over 60% in size
Target sequence (P51450 whole entry, looked up, the tested form may be a part): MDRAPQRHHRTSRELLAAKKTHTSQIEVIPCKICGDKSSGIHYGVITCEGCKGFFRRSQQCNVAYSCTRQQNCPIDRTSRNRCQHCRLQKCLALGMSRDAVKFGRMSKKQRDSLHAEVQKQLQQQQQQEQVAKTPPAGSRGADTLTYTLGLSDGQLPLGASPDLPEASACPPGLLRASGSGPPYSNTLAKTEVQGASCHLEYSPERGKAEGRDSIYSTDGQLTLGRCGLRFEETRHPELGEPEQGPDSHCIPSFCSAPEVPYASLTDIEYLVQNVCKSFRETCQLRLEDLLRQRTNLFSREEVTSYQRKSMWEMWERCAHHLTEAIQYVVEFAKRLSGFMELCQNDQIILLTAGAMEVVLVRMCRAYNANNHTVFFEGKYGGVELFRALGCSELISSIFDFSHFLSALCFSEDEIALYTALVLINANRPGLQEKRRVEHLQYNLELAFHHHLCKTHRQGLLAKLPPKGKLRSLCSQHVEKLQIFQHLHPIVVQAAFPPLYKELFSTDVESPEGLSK
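Read-out: Photinus luciferase luminescence; inhibitors lower reporter signal. Insect Schneider cells with Gal4-ROR gamma fusion under metallothionein promoter, UAS reporter; 700 uM final copper sulfate induction, 20 hr, ambient temperature.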
HepG2 tox: qHTS for Inhibitors of TGF-b: Cytotox Counterscreen; Potency, µM (doses to about 46.1 µM), for inactives: at the top dose activity change, negative = cytotoxicity, most hits filed as cytotoxic; hit rate 0.76% among 410,000; HepG2 CAGA-GFP viability, ATP luminescence, 18 h
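HepG2 CAGA-GFP cells (1000/well, DMEM with 1% FBS) received compound, then TGF-beta at 500 pg/mL final, and were incubated 18 hours at 37 degrees C. Viability was read by CellTiter-Glo luminescence. Media-only wells were set as complete cell-killing and DMSO as no toxicity.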
ATXN2 expr inh: Primary qHTS for Inhibitors of ATXN expression; hit rate 0.72% among 360,000; AID 1745845, 2022; HEK-293 ATXN2-luciferase reporter, luminescence, 24 h; Potency, µM (top dose mostly 57 µM), without a hit: at the highest dose activity change, negative = inhibition, most hits filed as inhibitors; note: % is set by controls: 0 for no effect and ±100 for the full control effect; nearly all actives have a fitted effect of over 55% in size
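ATXN2-luciferase reporter cells (luciferase flanked by upstream and downstream ATXN2 gene portions) were treated 24 h at 37 °C with compounds at up to 57 uM. SteadyGlo luminescence gave expression; GF-AFC fluorescence gave viability.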
VP16 counter: VP16 counterscreen qHTS for inhibitors of ROR gamma transcriptional activity | Drosophila S2 Gal4-VP16 UAS-luciferase, luminescence, 20 h | AID 2546, 2010 | hit rate 3.5% among 310,000 | Potency, µM (doses to about 53.6 µM), for inactives: at the highest dose activity, negative = inhibition, actives largely listed as inhibitors;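 note: Gal4-VP16 expression switched on by copper sulfate through the metallothionein promoter; % is set by controls: 0 for no effect and ±100 for the full control effect; nearly all actives have a fitted effect of over 50% in size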
ATXN viability: Viability Counterscreen for Primary qHTS for Inhibitors of ATXN expression; S2 cells (HEK-293 line with an ATXN2-luciferase reporter) viability, CellTiter-Fluor protease fluorescence, 24 h; hit rate 0.49% among 400,000; Potency, µM (titrated, usually from 56.7 µM), actives largely listed as cytotoxic; note: nearly all actives have a fitted effect of over 40% in size
Active calls of the source: *; i = inactive; ? = inconclusive; nt = no result given; [ ] = another dose, or the depositor's remark. Hits are enriched below; roughly 6.3% of the tested compounds scored in any of these assays. Calls come from the whole dose curve; as a rule, active = well fitted curve in the direction sought with a large enough effect; inconclusive = small, poorly fitted or top-dose-only effect, or another doubt; inactive = no such curve, though single readings can be large; an effect the other way counts as inactive or inconclusive. Potency is the fitted concentration of half-maximal effect.

SMILES	TGFb SMAD3 inh	RORgamma inh	HepG2 tox	ATXN2 expr inh	VP16 counter	ATXN viability
COC(=O)c1ccc2c(=O)n(CCCCCC(=O)N3CCN(c4ccc(Cl)cc4)CC3)c(=O)[nH]c2c1	?	nt	-9.1%	nt	nt	nt
Cc1nc(NC(C)c2ccccc2)c2oc3ccccc3c2n1 (configuration not stated)	-27.0%	?	-11.0%	?	12.6µM*	i
O=C(O)CN1C(=O)C=CC1=O	7.3%	nt	-1.9%	nt	nt	?
COc1cc(/C=N/NC(=O)c2ccc(F)cc2)ccc1OC(=O)c1ccco1	0.0%	12.6µM*	9.7%	5.2%	-3.9%	i
Cc1ccc(C)n1-c1nnc(N2CCCC(C(=O)Nc3ccc(C(C)C)cc3)C2)s1 (configuration not stated)	7.94µM*	nt	-50.2%	-10.9%	nt	i
CC(C)(C)C(=O)N1CCC(O)(CS(=O)(=O)Cc2ccccc2Cl)CC1	-11.1%	?	-9.5%	-5.2%	5.62µM*	i
N/C(=N\OC(=O)c1ccc(Cl)cc1[N+](=O)[O-])c1ccccn1	-2.7%	-20.9%	-27.6%	58.4%	-26.4%	i
C=CCN(CC=C)S(=O)(=O)c1ccc(NC(=O)COc2ccccc2OC)cc1	1.2%	?	-26.0%	-7.3%	0.5%	i
O=C(CCN1C(=O)/C(=C/c2ccccc2Cl)SC1=S)Nc1ccccc1C(=O)O	0.1%	33.9%	0.3%	7.5%	2.0%	i
COC(=O)c1c(C)[nH]c(C(=O)OCc2ccc(F)cc2)c1C	?	-28.5%	-49.5%	37.2%	13.6%	i
Cc1nn(CCC(=O)NNC(=S)Nc2ccc(F)cc2)c(C)c1[N+](=O)[O-]	2.2%	44.3%	10.0%	0.4%	-4.9%	i
CO[C@H]1C[C@@H]2CC[C@@H](C)[C@@](O)(O2)C(=O)C(=O)N2CCCC[C@@H]2C(=O)O[C@H]([C@H](C)C[C@@H]2CC[C@H](OP(C)(C)=O)[C@H](OC)C2)CC(=O)[C@H](C)C=C(C)[C@@H](O)[C@@H](OC)C(=O)[C@H](C)C[C@H](C)C=CC=CC=C1C	nt	nt	nt	4.1%	nt	nt
CCCn1c(C)nc2c(N(C)CCN(C)C)nc(C)nc21	nt	-16.4%	nt	nt	-5.5%	nt
O=S(=O)(Nc1ccc(-c2csc(-c3ccccc3)n2)cc1)c1ccccc1	?	?	14.1µM*	-37.6%	-27.6%	?
CCC(=O)NC(c1ccccc1OC)c1ccc2cccnc2c1O (configuration not stated)	2.51µM*	5.01µM*	3.55µM*	?	5.01µM*	?
O=C(CSCc1ccccc1Cl)N1CCN(c2ccc(Cl)cc2)CC1	?	nt	-36.9%	nt	nt	nt
CCCC(=O)NC(c1ccccc1)c1ccc2cccnc2c1O (configuration not stated)	?	?	-25.1%	14.1µM*	?	i
COc1cccc(-c2nnc(NC(=O)C(C)C)o2)c1	-7.8%	?	-15.7%	10.6%	15.8µM*	i
COc1ccc(Cl)cc1NC(=O)c1ccccc1C	-16.1%	-2.1%	-18.5%	-12.5%	28.4%	i
Cc1cc(C)n(Cc2ccc(C(=O)N/N=C/c3ccc(-c4ccc([N+](=O)[O-])cc4)o3)o2)n1	0.0%	8.91µM*	-44.2%	-24.6%	6.31µM*	?
Cc1nn(CC(=O)NNC(=S)NCC2CCCO2)c(C)c1Br (configuration not stated)	-1.9%	9.0%	1.1%	22.5%	4.6%	i
COc1cccc(OC)c1-c1cc(CCCc2cc(-c3c(OC)cccc3OC)nc3ccccc23)c2ccccc2n1	?	nt	-107.1%	nt	nt	nt
FC(F)(F)c1cccc(CN2CCC(c3cc(-c4cccs4)n[nH]3)CC2)c1	?	6.7%	20µM*	?	-19.6%	?
CCc1nc(N[C@H](C(=O)O)C(C)C)c2oc3ccccc3c2n1	-18.8%	-4.7%	-16.2%	6.2%	9.0%	i
S=C(Nc1ccccc1)N1CCCCCC1	-0.7%	-1.3%	-1.5%	4.3%	?	i
SMILES	TGFb SMAD3 inh	RORgamma inh	HepG2 tox	ATXN2 expr inh	VP16 counter	ATXN viability
O=C1C(Cc2ccccc2)NC(=S)N1c1ccccc1 (configuration not stated)	-12.8%	11.2µM*	4.5%	5.8%	?	i
CCCc1nc(SCC(=O)Nc2nnc(CC)s2)c2c(=O)n(C)c(=O)n(C)c2n1	-5.0%	-21.0%	-5.3%	-4.1%	5.01µM*	i
O=C(NCc1cccnc1)c1nn(-c2ccc(F)cc2)nc1CO	-38.5%	nt	-23.3%	nt	nt	nt
C=CCn1c(=S)[nH]c2sc3c(c2c1=O)CCCC3	-14.5%	0.398µM*	-38.9%	nt	0.708µM*	i
COc1ccc(NC(NC(=O)c2ccc(OC)cc2)C(Cl)(Cl)Cl)cc1 (configuration not stated)	0.0%	?	-10.1%	-3.3%	?	i
COc1ccc(-c2noc(-c3ccc(Cl)cc3[N+](=O)[O-])n2)cc1OC	0.0%	32.6%	-30.6%	50.2%	-2.1%	i
Cc1cc2c(SCC(=O)Nc3cccc(O)c3)ncnc2s1	1.8%	nt	10.3%	0.0%	nt	i
Cc1cc(F)ccc1S(=O)(=O)Nc1ccccc1C(=O)Nc1ncn[nH]1	19.5%	-0.8%	18.2%	2.4%	3.4%	i
O=C(N/N=C/c1c(O)n(-c2ccccc2Cl)c(=O)c2ccccc12)C1COc2ccccc2O1 (configuration not stated)	-1.7%	3.98µM*	-45.6%	?	2.82µM*	i
COc1ccccc1-n1cnc2cc(NCc3cccs3)ccc21	?	?	0.3%	22.5%	-18.6%	i
O=C(CCSCc1cnn(-c2ccccc2)c1-n1cccc1)NCc1ccc(Cl)cc1	15.8µM*	nt	-27.2%	nt	nt	nt
O=C1c2ccccc2C(=O)N1c1ccccn1	-11.8%	nt	-32.0%	nt	nt	nt
COc1ccc(C(=O)NCCn2cc(SCC(=O)Nc3cccc(C)c3)c3ccccc32)cc1	?	nt	-2.9%	?	nt	?
CN(C)C(=O)CCSC(SCCC(=O)O)c1cccc(/C=C/c2ccc3ccc(Cl)cc3n2)c1 (configuration not stated)	nt	?	nt	nt	-3.5%	nt
Cc1cccc(NC(=O)/C=C/c2cccs2)n1	8.6%	?	-39.1%	29.4%	22.4µM*	i
O=C(Oc1cccc2cccnc12)c1ccc(Br)o1	5.6%	11.2µM*	0.2%	-33.8%	?	i
CCc1cccc(NC(=O)C2CCCN(c3ncnc4onc(-c5ccc(F)cc5)c34)C2)c1 (configuration not stated)	-10.3%	nt	0.8%	-18.1%	nt	?
Oc1cccc(C(Nc2ccccn2)c2ccc3cccnc3c2O)c1Cl (configuration not stated)	?	nt	-48.9%	8.91µM*	nt	?
CCN(CCCNC(=O)c1cc2cc3ccc(C)cc3nc2s1)c1ccccc1	6.31µM*	nt	-28.1%	17.3%	nt	i
CCCCCCn1c(SCC(=O)Nc2cc(C)on2)nc2ccccc2c1=O	-9.1%	3.98µM*	5.0%	0.0%	7.6%[0.365 µM]	?
